Rows were chosen to be rich in hits. Some 19% of all compounds tested hit in one or more screens of this group.
HT1080 IDH1KD tx: qHTS for induction of synthetic lethality in tumor cells producing 2HG: qHTS for the HT-1080-IDH1KD cell line; HT-1080 IDH1 knockdown viability, ATP luminescence, 48 h; Potency, µM (series often up to 46.1 µM), inactives show at the highest dose activity, negative = toxicity, usual class: cytotoxic; 360,000 tested, 2% active;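 also: potency is read from the fitted curve at half-maximal effect; 0% = DMSO wells and -100% = cell-free medium wells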
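Luminescent ATP read-out (CellTiter-Glo, 10 min at room temperature) after 48 h compound exposure at 37 °C gave viability of IDH1-knockdown HT-1080 cells. Activity was normalised to DMSO and cell-free wells, then fitted as concentration-response curves.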
IL-1B inflam inh: qHTS for Inhibitors of Inflammasome Signaling: IL-1-beta AlphaLISA Primary Screen. activity change, % at 57.5 µM. 360,000 tested, 4.7% active. THP-1 LPS/ATP IL-1B secretion, AlphaLISA, 16 h; active compounds read low; in the data active = activity change below about -50%; inconclusive = mostly about -30% to -49%
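THP-1 cells pretreated 1 hr with compounds (up to 57.5 uM final), then stimulated with LPS (250 ng/mL final) plus ATP (1.25 mM final); secreted IL-1B measured by AlphaLISA after 16 hr, decreased signal indicating inhibition.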
DT40 TDP1 CPT: qHTS for Inhibitors of human tyrosyl-DNA phosphodiesterase 1 (TDP1): qHTS in cells in presence of CPT | Potency, µM (titrated, usually from 46.2 µM), inactives show at the top dose activity change, negative = growth inhibition, most hits filed as inhibitors | 420,000 tested, 12% active | chicken DT40 Tdp1-/-;hTDP1 cells + 20 nM CPT, ATP luminescence, 48 h; also: potency is read from the fitted curve at half-maximal effect; nearly all actives have a fitted effect of over 55% in size
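Chicken DT40 Tdp1-/- cells complemented with human TDP1, 400 cells/well, exposed to compounds plus 20 nM camptothecin for at least 48 h at 37 C; viability read as ATP content by CellTiter-Glo luminescence.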
DT40 TDP1 no CPT: qHTS for Inhibitors of human tyrosyl-DNA phosphodiesterase 1 (TDP1): qHTS in cells in absence of CPT; Potency, µM (highest dose often 46.2 µM), for the others: at the top dose activity change, negative = growth inhibition, usual class: inhibitors; DT40 Tdp1-/- hTDP1 cells, no CPT, ATP luminescence, 48 h; 420,000 tested, 15% active; also: potency is read from the fitted curve at half-maximal effect; nearly all actives have a fitted effect of over 55% in size
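Growth kinetics read by CellTiter-Glo luminescence after ≥48 hr at 37 °C. Cells: DT40 Tdp1-/- stably carrying human TDP1, 400 per well, compound exposure in the absence of CPT (DMSO vehicle).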
HT1080NT lethal: qHTS for induction of synthetic lethality in tumor cells producing 2HG: qHTS for the HT-1080-NT fibrosarcoma cell line. 360,000 tested, 1.6% active. Potency, µM (top dose mostly 46.1 µM), without a hit: at the highest dose activity, negative = less viability, usual class: cytotoxic. AID 686970, 2013. HT-1080-NT fibrosarcoma viability, CellTiter-Glo ATP luminescence, 48 h;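 also: NT is the 2HG producing partner of a matched IDH1 knockdown line; potency is read from the fitted curve at half-maximal effect; 0% = DMSO-treated cells and -100% = media-only wells without cells; nearly all actives have a fitted effect of over 55% in size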
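Read-out is CellTiter-Glo luminescence after 10 minutes at room temperature, following 48 hours' compound treatment of HT-1080-NT cells (750 cells/well, RPMI, 5% FBS, 37 degrees C).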
* marks the source's active call; other numbers are inactive results; ? = inconclusive; · = not tested or not shown; [ ] = dose if it differs, or a comment. Unless noted, calls follow the shape of the dose curve; as a rule, active = well fitted curve in the direction sought with a large enough effect; inconclusive = small, poorly fitted or top-dose-only effect, or another doubt; inactive = no such curve, though single readings can be large; an effect the other way counts as inactive or inconclusive. Unless noted, % is scaled to controls: 0 for no effect and ±100 for the full control effect.

SMILES	HT1080 IDH1KD tx	IL-1B inflam inh	DT40 TDP1 CPT	DT40 TDP1 no CPT	HT1080NT lethal
COc1cc(CCCN2CCNC[C@@H]2Cc2ccc(O)cc2)cc(OC)c1OC	-1%	12	-32%	-10%	-21%
CCCCCCCCCCCCCC[n+]1ccc(C)cc1	·	·	0.42µM*	0.38µM*	·
O=C(CSc1nc(=O)[nH]c2c1CCCC2)Nc1ccc(F)cc1F	0%	0	11%	-4%	-3%
O=S(=O)(Nc1nc2ccc(S(=O)(=O)N3CCCC3)cc2s1)c1ccc(F)cc1	-24%	28	-25%	-18%	-5%
CC1CCN(C(=O)C2CCN(c3ncnc4c3nc3n4CCCCC3)CC2)CC1	-16%	8	?	23µM*	?
Clc1ccc(CNc2ncnc3onc(-c4ccc(Cl)cc4)c23)cc1	·	·	?	18µM*	·
O=C(Nc1ccnn1C1CCN(C(=O)c2cccnc2)CC1)c1cccc(F)c1	2%	28	12%	-2%	7%
Cc1cc(F)ccc1NC(=O)c1csc2c1CCC(C)C2 (centres undefined)	·	·	?	-4%	·
CC1CN(CCN2CC(C)N(C=O)CC2C)C(C)CN1C=O (centres undefined)	-1%	-3	33%	10%	-1%
Cc1[nH]n(C(N)=S)c(=O)c1N=Nc1cccc(Cl)c1	-6%	-3	?	?	-14%
Cc1cn2c(=O)c(S(=O)(=O)N3CCN(c4cc(Cl)ccc4C)CC3)c(C)nc2s1	·	·	2%	-2%	·
CN(Cc1ccccc1)C1CCN(Cc2ccccc2[N+](=O)[O-])CC1	2%	-17	12%	-24%	0%
Cc1cccc(-n2c(=O)c3c(c4cc(C)ccc4n3C)n(CC(=O)Nc3ccc(C)cc3C)c2=O)c1	·	·	1%	19%	·
COc1ccc(OC)c(C(O)c2ncc(-c3cccc4ccccc34)[nH]2)c1 (centres undefined)	-21%	46	18µM*	26µM*	-15%
CCOc1cccc(C(=O)N(Cc2ccc(F)cc2)C2CCS(=O)(=O)C2)c1 (centres undefined)	-2%	9	3%	-3%	0%
CNC(=O)NC(=O)CSc1ccc(S(=O)(=O)N(C)C2CCCCC2)cn1	-7%	21	-10%	?	-7%
Cn1c(-c2ccc3nc(N)sc3c2)nc2cc(N)ccc21	0%	-24	?	23µM*	0%
CCCCOc1ccc(C(=O)CCN2CCOCC2)cc1	-17%	-104*	5.2µM*	6.5µM*	?
O=C(C1CC=CCC1)N1CCC(CO)(Cc2ccc(Cl)cc2)CC1 (centres undefined)	2%	?	?	?	-20%
CC(=O)c1ccc(NC(=O)CN(c2c(C)cccc2C)S(C)(=O)=O)cc1	0%	-11	-1%	-10%	1%
COc1cc(OC)cc(-c2nnc(NC(=O)CCS(=O)(=O)c3ccccc3)o2)c1	-7%	-72*	?	16µM*	-6%
COc1cc(C2C(C#N)=C(N)OC3=C2C(=O)CCC3)cc2c1OCO2 (centres undefined)	3%	-5	1%	-6%	21%
O=S(=O)(NCC1(N2CCOCC2)CCCCC1)c1ccc(F)c(F)c1F	2%	2	10µM*	?	2%
Nc1nnnn1/N=C/c1ccc(N2CCCCC2)c([N+](=O)[O-])c1	-4%	-7	21µM*	13µM*	1%
O=C1N=c2ccccc2=C1c1c(O)[nH]c2c(C(F)(F)F)cccc12	11%	-1	21µM*	26µM*	5%
SMILES	HT1080 IDH1KD tx	IL-1B inflam inh	DT40 TDP1 CPT	DT40 TDP1 no CPT	HT1080NT lethal
COc1ccc(-c2cc(-c3cc(OC)ccc3O)[nH]n2)cc1	?	-8	21µM*	?	?
COCCNC(=O)c1ccccc1NC(=O)Nc1ccccc1	-2%	-50*	4%	-9%	-14%
COCCNC(=O)CCn1c(=O)c2cc(OC)c(OC)cc2n(CC(=O)Nc2ccc(F)c(Cl)c2)c1=O	·	·	-3%	-6%	·
O=C(CN1C(=O)NC2(CCCC2)C1=O)Nc1ccc(C(F)(F)F)cc1	-7%	6	?	?	-4%
CN1C(C(=O)Nc2ccc(OC(F)(F)F)cc2)=CC(c2ccc3c(c2)OCO3)=NS1(=O)=O	4%	29	?	?	-11%
CCN(C(=O)COC(=O)/C=C/c1cccc(Cl)c1)c1c(N)n(Cc2ccccc2)c(=O)[nH]c1=O	2%	8	23µM*	?	3%
Cc1ccc(C)c(S(=O)(=O)N2CCN(C(=O)CCCc3c[nH]c4ccccc34)CC2)c1	-22%	?	?	23µM*	0%
CCc1ccc(C(O)(CC(C)C)C(CN2CCOCC2)c2ccccc2)cc1 (centres undefined)	-21%	-7	?	?	-19%
Cc1nn(Cc2ccccc2Cl)c(C)c1NC(=O)c1ccn(C)n1	2%	10	8.2µM*	12µM*	12%
CCCCCn1c(CCCNC(=O)c2ccc(Cl)cc2)nc2ccccc21	·	·	?	16µM*	·
Cc1cccnc1C(NC(=O)C1CCN(Cc2ccc(Oc3ccccc3)cc2)CC1)c1ccc(F)cc1 (centres undefined)	?	-67*	23µM*	?	21µM*
COc1cc(NC(=O)c2cccs2)ccc1NC(=O)c1cc2ccccc2o1	11%	-13	?	12µM*	-2%
CC(=O)N(c1ccccc1)C(C(=O)c1ccccc1)c1ccccc1 (centres undefined)	-11%	?	?	?	0%
CCOc1ccc2nc(N3CCC(C(=O)NCCCN4CCOCC4)CC3)sc2c1	-10%	-66*	-3%	?	0%
Cc1ccccc1NC(=O)CSc1c(C(C)C)cnc2c1c(=O)n(C)c(=O)n2C	·	·	-52%	?	·
O=C(O)c1ccccc1NS(=O)(=O)c1cccc(-n2sc3ccccc3c2=O)c1	?	-93*	15µM*	8.2µM*	-5%
COc1cc(OC)cc(C(=O)NNC(=O)c2ccc3ccccc3n2)c1	21µM*	50	5.2µM*	5.2µM*	?
CCCCN1CC(COCc2ccccc2)Oc2cccc(NCc3ccc(OC)cc3)c2S1(=O)=O (centres undefined)	7%	34	?	?	2%
CCOC(=O)N1CCN(C(=O)c2ccc(CS(=O)Cc3ccc(C)cc3)o2)CC1 (centres undefined)	0%	15	-23%	?	-1%
